From PubChem BioAssay (NCATS)
Inconclusive results are not listed. Entries that show only a call come without a potency. Active and inactive are the calls of the source. Unless noted, calls follow the shape of the full dose curve.

Assays:
[1] = Primary qHTS for inhibitors of SARS-S pseudo-typed particle cell entry (AID 1479145); also: nearly all actives have a fitted effect of over 45% in size
[2] = Primary qHTS for Huh7 cytotoxicity: counterscreen for inhibitors of MERS-S pseudotyped particle cell entry (AID 1479147); conditions: outcome: dose series up to 57.1 µM unless noted
[3] = Primary qHTS for inhibitors of MERS-S pseudo-typed particle cell entry (AID 1479149); also: nearly all actives have a fitted effect of over 60% in size
[4] = Primary qHTS for Vero E6 cytotoxicity: counterscreen for inhibitors of SARS-S pseudo-typed particle cell entry (AID 1479150); conditions: outcome: dose series up to 57.1 µM unless noted
[5] = Cytotoxicity counterscreen for inhibitors of SARS-CoV-2 cell entry (AID 1645845); also: nearly all actives have a fitted effect of over 50% in size
How it was run: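 Counterscreen run in the same HEK293-ACE2 line as the pseudotyped-particle entry assay, without particles. Viability after 48 h at 37 C was read as ATP luminescence, scaled between cell-containing and cell-free wells.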

CRL-7250 = normal cell line; assay: qHTS assay to identify novel small-molecules to repurpose for Merkel cell carcinoma treatment (AID 1296009; active = well fitted curve in the direction sought with a large enough effect; an effect the other way counts as inactive or inconclusive; also: nearly all actives have a fitted effect of over 60% in size); conditions: MCC and control cell lines, CellTiter-Glo viability, 72 h; series mostly up to 92 µM
How it was run: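 Dose-response viability screen; 72 hr exposure at 37 degree celsius; CellTiter-Glo added, 10 min room temperature, luminescence read; RLUs scaled between no-cell and DMSO wells.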

[6] = Confirmatory qHTS for VERO E6 Cytotoxicity Assay: Counterscreen for SARS-CoV-2 CPE Assay (AID 1508605); also: nearly all actives have a fitted effect of over 60% in size
[7] = qHTS for Inhibitors of the Functional Ribonucleoprotein Complex (vRNP) of Lassa (LASV) Arenavirus: Viability assay - alamar blue signal for LASV Primary Screen (AID 1347083; calls by dose curve; tested in HEK293 reporter line; also: potency is read from the fitted curve at half-maximal effect; nearly all actives have a fitted effect of over 80% in size)
[8] = qHTS for Inhibitors of the Functional Ribonucleoprotein Complex (vRNP) of Lymphocytic Choriomeningitis Arenaviruses (LCMV): Viability assay - alamar blue signal for LCMV Primary Screen (AID 1347085; calls by dose curve; tested in HEK293 reporter line; also: potency is read from the fitted curve at half-maximal effect; nearly all actives have a fitted effect of over 80% in size)
[9] = Primary qHTS to identify inhibitors of SARS-CoV-2 cell entry (AID 1645846); conditions: activity change, negative = inhibition: at 57.1 µM (top of the series) unless noted; also: nearly all actives have a fitted effect of over 45% in size
How it was run: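 Using luciferase-reporting pseudoviruses carrying Wuhan-Hu-1 spike, the screen tracks entry into stably ACE2-expressing cells over 48 hr. Activity is expressed relative to spike particles versus particles lacking any fusion protein.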

[10] = VSVG counterscreen qHTS to identify inhibitors of SARS-CoV-2 cell entry (AID 1645847); also: nearly all actives have a fitted effect of over 65% in size
How it was run: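 Entry of VSV-G pseudotyped particles into human ACE2-expressing HEK293 cells was measured by luciferase luminescence 48 h after infection, with compound added 1 h beforehand.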

[11] = Confirmatory qHTS for activators (rescue) of SARS-CoV-2 Cytopathic Effect (CPE) (AID 1508606); also: nearly all actives have a fitted effect of over 70% in size; also: potency is read from the fitted curve at half-maximal effect
[12] = target: Alpha-galactosidase (Coffea arabica) (UniProt Q42656); assay: Counterscreen for Glucocerebrosidase Inhibitors: qHTS Assay for Coffee Bean alpha-Galactosidase at pH 4.5 (AID 957; active = well fitted curve in the direction sought with a large enough effect; an effect the other way counts as inactive or inconclusive)
Chain of Alpha-galactosidase (Coffea arabica) (Q42656 whole entry, looked up): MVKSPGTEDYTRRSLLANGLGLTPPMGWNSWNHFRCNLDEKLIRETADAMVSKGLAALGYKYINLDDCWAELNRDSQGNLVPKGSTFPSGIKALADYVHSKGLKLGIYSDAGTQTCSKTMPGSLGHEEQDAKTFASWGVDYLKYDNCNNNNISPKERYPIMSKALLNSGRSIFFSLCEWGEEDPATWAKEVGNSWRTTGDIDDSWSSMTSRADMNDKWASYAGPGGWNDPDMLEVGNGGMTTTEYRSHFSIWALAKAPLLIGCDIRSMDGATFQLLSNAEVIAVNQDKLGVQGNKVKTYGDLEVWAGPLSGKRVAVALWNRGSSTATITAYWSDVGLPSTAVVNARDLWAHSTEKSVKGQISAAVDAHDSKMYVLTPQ
How it was run: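 Fluorogenic qHTS at pH 4.5 (citrate buffer with Tween-20): 2 nM enzyme, 80 uM 4-MU-alpha-galactoside substrate, compound titrated 0.7 nM to 77 uM, 20 min room temperature. Glycine/NaOH stop; 4-MU read Ex 365/Em 440; Hill-equation AC50 against no-enzyme and enzyme controls.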

[13] = target: Alpha-galactosidase (Coffea arabica) (UniProt Q42656); assay: Counterscreen for Glucocerebrosidase Inhibitors: qHTS Assay for Coffee Bean alpha-Galactosidase at pH 5.9 (AID 998; active = well fitted curve in the direction sought with a large enough effect; an effect the other way counts as inactive or inconclusive)
How it was run: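 Enzyme 2 nM + cpd (0.7 nM–77 uM titration) + 4-MU-alpha-Gal 80 uM, pH 5.9 citrate/Tween-20, RT 20 min, NaOH/glycine stop pH 10, fluor 365/440. Normalized to no-enzyme and full-activity controls; Hill-fit AC50.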

[14] = Validation screen for inhibitors of Lassa infection (AID 463096)
[15] = Inducers of the Endoplasmic Reticulum Stress Response (ERSR) in human glioma: Validation (AID 504836; active = well fitted curve in the direction sought with a large enough effect; an effect the other way counts as inactive or inconclusive)
How it was run: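 Stably transfected U87-MG glioma cells carrying a GRP78-based luciferase sensor; 16 h compound incubation. Luminescence end-point read 10 min after Bright-Glo addition at room temperature.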

## CCOc1nc2cccc(C(=O)OCc3oc(=O)oc3C)c2n1Cc1ccc(-c2ccccc2-c2noc(O)n2)cc1
[1]
  Potency: inactive
[2]
  outcome: inactive
[3]
  Potency: inactive
[4]
  outcome: inactive
[5]
  Potency: inactive
CRL-7250
  Potency: inactive

## COc1ccc(CN2CCN(CCCSc3cc(C(C)(C)C)c(O)c(C(C)(C)C)c3)CC2)c(OC)c1OC
[6]
  Potency: inactive
CRL-7250
  outcome: inactive [at 9.27 µM]

## O=C1NC(=O)C(=Cc2cccc(C(F)(F)F)c2)S1
[7]
  Potency: 13.7 µM (active)
CRL-7250
  Potency: inactive

## CCc1c(Cl)c(O)c(Cl)c(O)c1C(=O)O[C@H]1[C@H](O)[C@H](OC)[C@H](OC/C2=C\C=C\C[C@H](O)/C(C)=C\[C@H](CC)[C@@H](O[C@@H]3OC(C)(C)[C@@H](OC(=O)C(C)C)[C@H](O)[C@@H]3O)/C(C)=C/C(C)=C/C[C@@H]([C@@H](C)O)OC2=O)O[C@@H]1C
[1]
  Potency: inactive
[2]
  outcome: inactive
[4]
  outcome: inactive
CRL-7250
  Potency: inactive

## CN(C)CCOc1cc(-c2cn[nH]c2)ccc1NC(=O)C1COc2ccccc2O1 (stereo not given)
[8]
  Potency: 27.3 µM (active)
[5]
  Potency: inactive
[9]
  activity change, negative = inhibition: -42.9%
CRL-7250
  Potency: inactive

## CCCSc1nc(N[C@@H]2C[C@H]2c2ccc(F)c(F)c2)c2nnn([C@@H]3C[C@H](OCCO)[C@@H](O)[C@H]3O)c2n1
[2]
  outcome: inactive
[3]
  Potency: inactive
[4]
  outcome: inactive
[5]
  Potency: inactive
CRL-7250
  Potency: inactive

## COc1ccc2cc(OCC3(C(=O)O)CN(C(=O)c4ccc(F)cc4)C3)ccc2c1
[9]
  activity change, negative = inhibition: -2.33%
CRL-7250
  Potency: inactive

## C=C1C[C@@]2(O)O[C@@]3(C[C@H]2C(C)C)[C@@H](C)CC[C@@H]13
[5]
  Potency: inactive
[9]
  Potency: inactive
CRL-7250
  Potency: inactive

## CO[C@@H]1COCC[C@@H]1N[C@@H]1CC[C@@](C(=O)N2CCc3ncc(C(F)(F)F)cc3C2)(C(C)C)C1
[5]
  Potency: inactive
[9]
  Potency: inactive
CRL-7250
  Potency: inactive

## CC(C)N(C[C@H]1O[C@@H](n2cnc3c(N)ncnc32)[C@H](O)[C@@H]1O)C1CC(CCc2nc3ccc(C(C)(C)C)cc3[nH]2)C1 (stereo not given in full)
[5]
  Potency: inactive
[9]
  Potency: inactive
CRL-7250
  Potency: inactive

## CC[C@@](C)(Nc1ccnc(-c2c[nH]c3ncccc23)n1)C(=O)NCC(F)(F)F
[5]
  Potency: inactive
[9]
  activity change, negative = inhibition: -38.3%
[10]
  Potency: inactive
CRL-7250
  Potency: inactive

## COCCCc1sc(-c2ccccc2)nc1C(=O)Nc1ccccc1-c1nc2cc(CN3CCCC3)cnc2s1
[5]
  Potency: inactive
CRL-7250
  Potency: inactive

## Cc1nn(C)c2c1C(c1ccc(C(F)(F)F)cc1)C(C#N)=C(N)O2 (stereo not given)
[5]
  Potency: inactive
[9]
  Potency: inactive
CRL-7250
  Potency: inactive

## CCNC1(C(N)=O)CCN(c2ncnc3c2nc(-c2ccccc2Cl)n3-c2ccc(Cl)cc2)CC1
[5]
  Potency: inactive
CRL-7250
  Potency: inactive

## CS(=O)(=O)c1ccc(Oc2cc(F)cc(C#N)c2)c2c1[C@H](O)C(F)(F)C2
[5]
  Potency: inactive
[9]
  Potency: inactive
CRL-7250
  Potency: inactive

## CCCOc1ccn2c(C(C)=O)cc(-c3ccccc3S(C)(=O)=O)c2c1
[5]
  Potency: inactive
[9]
  Potency: inactive
CRL-7250
  Potency: inactive

## N#Cc1cccc(-c2c[nH]c3ncnc(N4CCOCC4)c23)c1
[5]
  Potency: inactive
[9]
  Potency: inactive
CRL-7250
  Potency: inactive

## CCC(CC)CC1(C(=O)Nc2ccccc2SC(=O)C(C)C)CCCCC1
[5]
  Potency: inactive
[9]
  activity change, negative = inhibition: -15.2%
CRL-7250
  Potency: inactive

## CCC(=O)c1cc(-c2ccc(Cl)cc2)n(-c2ccc(S(N)(=O)=O)cc2)c1C
[6]
  Potency: inactive
[11]
  Potency: inactive
CRL-7250
  Potency: inactive

## COc1ccc(-c2cnc3c(-c4cccc5ncccc45)cnn3c2)cc1
[5]
  Potency: inactive
[9]
  Potency: inactive
CRL-7250
  Potency: inactive

## CCS(=O)(=O)N1CCC([C@@H](C)n2c(C)c(C(=O)NCc3c(OC)cc(C)[nH]c3=O)c3ccccc32)CC1
[5]
  Potency: inactive
[9]
  Potency: inactive
CRL-7250
  Potency: inactive

## O=C(CCc1ccc(O)cc1)c1c(O)cc(O)cc1O
[12]
  outcome: inactive
[13]
  outcome: inactive
[14]
  Potency: inactive
[15]
  outcome: inactive
[5]
  Potency: inactive
[9]
  activity change, negative = inhibition: -19.9%
CRL-7250
  Potency: inactive

## CCNC(=O)CCC/C=C\C[C@@H]1[C@@H](/C=C/C(O)CCc2ccccc2)[C@@H](O)C[C@@H]1O (stereo not given in full)
[5]
  Potency: inactive
[9]
  activity change, negative = inhibition: -23.1%
CRL-7250
  Potency: inactive

## COc1cc(S(C)(=O)=O)ccc1Nc1nc2ccc(-c3ccc(NC(=O)[C@H](C)c4ccc(F)cc4)cc3)cn2n1
[5]
  Potency: inactive
CRL-7250
  Potency: inactive

## Cn1ncc2cc(-c3cnc(N)c(Cl)c3N3CCC4(CCNC4=O)CC3)ccc21
[11]
  Potency: 2.82 µM (active)
[5]
  Potency: inactive
CRL-7250
  Potency: inactive

## CNc1nc(C)nc(N[C@H]2CCC[C@@H](C(=O)NCc3ccc(C#N)cc3C(F)(F)F)C2)n1
[5]
  Potency: inactive
[9]
  Potency: inactive
CRL-7250
  Potency: inactive

## NC1CCC(N[C@@H]2C[C@H]2c2ccccc2)CC1 (stereo not given in full)
[5]
  Potency: inactive
[9]
  activity change, negative = inhibition: -44.4%
CRL-7250
  Potency: inactive

## O=C1C(c2c(O)[nH]c3ccccc23)=Nc2ccccc21
[5]
  Potency: inactive
[9]
  Potency: inactive
CRL-7250
  Potency: inactive

## COc1cc(-c2cc(-c3ccc(N4CCNCC4)cc3)cnc2C)cc(OC)c1OC
[5]
  Potency: inactive
CRL-7250
  Potency: inactive

## CN1CC[C@@H](c2c(O)cc(O)c3c(=O)cc(-c4ccc(C(F)(F)F)cc4Cl)oc23)[C@@H]1CO
[6]
  Potency: inactive
[5]
  Potency: inactive
[9]
  activity change, negative = inhibition: -12.4%
CRL-7250
  Potency: inactive

## N#Cc1ccc(COC[C@H]2O[C@@H](n3c(NCc4ccc(Cl)c(Cl)c4)nc4c(N)ncnc43)[C@H](O)[C@@H]2O)cc1
[5]
  Potency: inactive
CRL-7250
  Potency: inactive

## Cc1c(-c2ccnn2C)cc(C(=O)NCc2ccc(S(C)(=O)=O)cn2)c(=O)n1-c1cccc(C(F)(F)F)c1
[5]
  Potency: inactive
[9]
  Potency: inactive
CRL-7250
  Potency: inactive

## Cc1cccc(-c2[nH]c(CNc3ccccc3F)nc2-c2ccc3ncnn3c2)n1
[9]
  activity change, negative = inhibition: -32.1%
CRL-7250
  Potency: inactive

## c1cc(-c2cnn3cc(-c4ccc(N5CCNCC5)cc4)cnc23)c2cccnc2c1
[5]
  Potency: inactive
[9]
  Potency: inactive
CRL-7250
  Potency: inactive

## Cc1[nH]c(/C=C2\C(=O)Nc3ccc(S(=O)(=O)N(C)c4cccc(Cl)c4)cc32)c(C)c1C(=O)N1CCN(C)CC1
[6]
  Potency: inactive
[11]
  Potency: inactive
[5]
  Potency: inactive
CRL-7250
  Potency: inactive

## CCCCOc1nc(N)c2c(n1)N(Cc1cccc(CN3CCCC3)c1)CC(=O)N2
[5]
  Potency: inactive
[9]
  activity change, negative = inhibition: -22.5%
CRL-7250
  Potency: inactive

## COc1ccccc1OCCNCC(O)CCOc1cccc2[nH]c3ccccc3c12 (stereo not given)
[6]
  Potency: inactive
[11]
  Potency: 10 µM (active)
CRL-7250
  Potency: inactive

## CCN(c1cc(C#CCN2CCOCC2)cc(C(=O)NCc2c(C)cc(C)[nH]c2=O)c1C)C1CCC(N(C)CCOC)CC1 (stereo not given)
[5]
  Potency: inactive
[9]
  Potency: inactive
CRL-7250
  Potency: inactive

## COc1ccccc1OCCN1CC(COc2cccc3[nH]c4ccccc4c23)OCC1=O (stereo not given)
[6]
  Potency: inactive
[11]
  Potency: inactive
CRL-7250
  Potency: inactive

## CCc1cccc(CC)c1-n1c(C=C(C)C)c(C(=O)N2CCNCC2)cc(-c2nc(-c3ccc(C(F)(F)F)cc3)cs2)c1=O
[6]
  Potency: inactive
[11]
  Potency: inactive
CRL-7250
  Potency: inactive
